“And” between values parts separate entries of the source, which are not always exact repeats. Equal values may be shown once. Results filed as inconclusive are left out. A call without a number means that no potency is given here. More than one record can exist for a structure, and the calls need not agree. The source made the active and inactive calls. Unless noted, the call rests on the fitted dose curve; in most records, active means well fitted curve in the direction sought with a large enough effect in the repeat runs; inconclusive means weak or mixed curves; inactive means no such curve, though single readings can be large; an effect the other way counts as inactive or inconclusive.
Tests used:
[1] = qHTS assay to identify small molecule antagonists of the thyroid receptor (TR) signaling pathway - cell viability counter screen (AID 743064); further: nearly all actives have a fitted effect of over 50% in size
How it was run: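 CellTiter-Fluor readout, 30 min at 37 °C/5% CO2, following 23.5 h incubation of GH3.TRE-Luc cells with test compound and 1 nM T3 (final).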

[2] = qHTS assay to identify small molecule antagonists of the thyroid receptor (TR) signaling pathway (AID 743065); further: nearly all actives have a fitted effect of over 55% in size; further: potency means the concentration at half of the fitted maximal effect
How it was run: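 GH3.TRE-Luc rat pituitary cells carrying two TR response elements driving luciferase were plated for 4 h, given compound plus 1 nM T3 (final), and incubated 23.5 h at 37 C. ONE-Glo luminescence measured reporter inhibition; CellTiter-Fluor fluorescence tracked cytotoxicity.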

[3] = system: thyroid hormone receptor (rat, GH3 cells); test: qHTS assay to identify small molecule agonists of the thyroid receptor (TR) signaling pathway (AID 743066; calls by dose curve)
[4] = target: Estrogen receptor (Homo sapiens) (UniProt P03372); test: qHTS assay to identify small molecule antagonists of the estrogen receptor alpha (ER-alpha) signaling pathway (AID 743069; active means well fitted curve in the direction sought with a large enough effect in the signal ratio in the repeat runs, not every such curve was filed as active; the % refers to the signal ratio)
Sequence of Estrogen receptor (Homo sapiens) (P03372 whole entry, looked up): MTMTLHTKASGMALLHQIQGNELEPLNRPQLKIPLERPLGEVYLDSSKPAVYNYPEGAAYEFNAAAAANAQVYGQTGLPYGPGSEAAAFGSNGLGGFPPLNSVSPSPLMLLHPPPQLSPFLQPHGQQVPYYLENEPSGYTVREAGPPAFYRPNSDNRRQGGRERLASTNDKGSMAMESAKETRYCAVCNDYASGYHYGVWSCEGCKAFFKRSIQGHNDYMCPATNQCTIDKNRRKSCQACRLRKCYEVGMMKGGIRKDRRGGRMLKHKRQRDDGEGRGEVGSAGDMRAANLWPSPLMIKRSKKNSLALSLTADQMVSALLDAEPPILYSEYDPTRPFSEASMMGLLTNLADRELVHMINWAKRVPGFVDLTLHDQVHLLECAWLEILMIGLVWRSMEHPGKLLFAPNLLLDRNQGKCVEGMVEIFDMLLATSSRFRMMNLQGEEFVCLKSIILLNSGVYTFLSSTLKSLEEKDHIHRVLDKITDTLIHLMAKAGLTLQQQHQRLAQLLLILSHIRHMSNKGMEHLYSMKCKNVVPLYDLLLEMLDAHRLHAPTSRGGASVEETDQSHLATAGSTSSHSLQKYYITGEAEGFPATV
How it was run: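 HEK293 cells stably carrying an ER-alpha-UAS-bla beta-lactamase reporter were pre-cultured overnight in 2% charcoal-stripped FBS medium. Test compounds in DMSO were added together with 17beta-estradiol for 18 hr at 37C. Read-out was fluorescence after 2 hr with LiveBLAzer B/G FRET substrate at room temperature.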

[5] = qHTS assay to identify small molecule antagonists of the estrogen receptor alpha (ER-alpha) signaling pathway - cell viability counter screen (AID 743074; calls by dose curve; further: nearly all actives have a fitted effect of over 45% in size)
[6] = target: Estrogen receptor (Homo sapiens) (UniProt P03372); test: qHTS assay to identify small molecule agonists of the estrogen receptor alpha (ER-alpha) signaling pathway (AID 743075; calls by dose curve; further: potency means the concentration at half of the fitted maximal effect)
[7] = target: Estrogen receptor (Homo sapiens) (UniProt P03372); test: qHTS assay to identify small molecule agonists of the estrogen receptor alpha (ER-alpha) signaling pathway using the BG1 cell line (AID 743079); further: nearly all actives have a fitted effect of over 20% in size; further: potency means the concentration at half of the fitted maximal effect
[8] = qHTS assay to identify small molecule antagonists of the estrogen receptor alpha (ER-alpha) signaling pathway using the BG1 cell line (AID 743080; calls by dose curve;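 further: BG1 cells stimulated with 17beta-estradiol alongside compound; nearly all actives have a fitted effect of over 25% in size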; further: potency means the concentration at half of the fitted maximal effect)
How it was run: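 Luminescence from a 4×ERE-luciferase reporter in BG1-Luc-4E2 cells served as read-out. Cells, pre-cultured 5 days in stripped-serum phenol-red-free medium, were exposed to compound with 17beta-estradiol co-stimulation for 21.5 h at 37 C.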

[9] = qHTS assay to identify small molecule antagonists of the estrogen receptor alpha (ER-alpha) signaling pathway using the BG1 cell line - cell viability counter screen (AID 743081);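 further: compound given together with 17beta-estradiol as the ER stimulus; series mostly up to about 70 µM; nearly all actives have a fitted effect of over 45% in size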
Aromatase (Homo sapiens) = Aromatase (Homo sapiens) (UniProt P11511); test: qHTS assay to identify aromatase inhibitors (AID 743083); further: series mostly up to about 70 µM; nearly all actives have a fitted effect of over 55% in size
Sequence of Aromatase (Homo sapiens) (P11511 whole entry, looked up): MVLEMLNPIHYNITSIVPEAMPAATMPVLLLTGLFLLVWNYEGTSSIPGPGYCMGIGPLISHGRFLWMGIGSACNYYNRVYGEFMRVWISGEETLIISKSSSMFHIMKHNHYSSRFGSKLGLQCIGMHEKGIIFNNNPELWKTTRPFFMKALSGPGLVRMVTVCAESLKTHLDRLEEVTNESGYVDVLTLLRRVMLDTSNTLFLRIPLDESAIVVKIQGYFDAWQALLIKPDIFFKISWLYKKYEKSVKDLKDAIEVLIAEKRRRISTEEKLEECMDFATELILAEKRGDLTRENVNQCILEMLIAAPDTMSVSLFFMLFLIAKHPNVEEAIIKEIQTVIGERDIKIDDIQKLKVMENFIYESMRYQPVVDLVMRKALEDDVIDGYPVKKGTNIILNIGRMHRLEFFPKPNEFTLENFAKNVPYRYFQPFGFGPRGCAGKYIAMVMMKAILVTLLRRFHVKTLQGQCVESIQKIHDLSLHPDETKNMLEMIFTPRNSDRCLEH

[10] = qHTS assay to identify aromatase inhibitors - cell viability counter screen (AID 743084);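 further: cells stimulated with testosterone during compound exposure; nearly all actives have a fitted effect of over 55% in size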
[11] = target: Aryl hydrocarbon receptor (Homo sapiens) (UniProt P35869); test: qHTS assay to identify small molecule that activate the aryl hydrocarbon receptor (AhR) signaling pathway (AID 743085); further: nearly all actives have a fitted effect of over 15% in size; further: potency means the concentration at half of the fitted maximal effect;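 on activation: HG2L7.5c1 human HepG2 liver cells with stably integrated DRE-driven firefly reporter; series mostly up to about 70 µM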
Sequence of Aryl hydrocarbon receptor (Homo sapiens) (P35869 whole entry, looked up): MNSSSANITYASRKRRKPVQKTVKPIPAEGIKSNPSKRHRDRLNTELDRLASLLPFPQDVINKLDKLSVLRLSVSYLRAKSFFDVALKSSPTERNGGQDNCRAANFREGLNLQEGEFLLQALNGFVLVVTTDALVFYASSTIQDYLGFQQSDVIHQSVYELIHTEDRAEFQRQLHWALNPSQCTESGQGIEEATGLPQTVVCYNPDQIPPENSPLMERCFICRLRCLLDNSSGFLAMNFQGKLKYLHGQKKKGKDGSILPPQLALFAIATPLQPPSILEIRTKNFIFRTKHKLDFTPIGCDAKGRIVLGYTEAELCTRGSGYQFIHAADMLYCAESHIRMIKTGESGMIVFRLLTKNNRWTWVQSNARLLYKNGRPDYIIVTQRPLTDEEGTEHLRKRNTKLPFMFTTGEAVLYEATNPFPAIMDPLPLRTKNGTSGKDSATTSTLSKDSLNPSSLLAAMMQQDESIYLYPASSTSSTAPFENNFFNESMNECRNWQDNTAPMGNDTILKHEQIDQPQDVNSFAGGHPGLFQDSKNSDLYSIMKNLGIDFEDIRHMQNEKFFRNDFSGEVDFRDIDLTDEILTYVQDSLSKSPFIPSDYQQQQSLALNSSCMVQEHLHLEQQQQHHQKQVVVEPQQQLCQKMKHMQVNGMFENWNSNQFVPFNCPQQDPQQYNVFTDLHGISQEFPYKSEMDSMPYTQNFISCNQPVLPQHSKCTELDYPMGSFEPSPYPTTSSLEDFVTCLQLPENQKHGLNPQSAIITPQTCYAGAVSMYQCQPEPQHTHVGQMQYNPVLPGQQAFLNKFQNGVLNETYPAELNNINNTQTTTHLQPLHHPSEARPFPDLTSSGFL
How it was run: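 Stably transfected human liver carcinoma cells (HG2L7.5c1; 20 DRE-firefly luciferase) were incubated 5 h, dosed, and kept 24 h at 37C. Agonism was scored from increased luciferase luminescence.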

[12] = qHTS assay for small molecule agonists of the antioxidant response element (ARE) signaling pathway (AID 743202; active means well fitted activation curve with a large enough effect in the signal ratio in the repeat runs, not every such curve was filed as active; the % refers to the signal ratio; further: potency means the concentration at half of the fitted maximal effect)
How it was run: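 Read-out: LiveBLAzer B/G FRET substrate fluorescence after 2 h at room temperature, following 16 h compound treatment at 37 C of HepG2 cells carrying an ARE-driven beta-lactamase reporter.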

[13] = qHTS assay for small molecule agonists of the antioxidant response element (ARE) signaling pathway - cell viability counter screen (AID 743203; calls by dose curve; further: nearly all actives have a fitted effect of over 55% in size)
How it was run: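 ARE-bla HepG2 cells were plated, rested 5 h at 37C/5% CO2, then exposed to compounds in DMSO for 16 h. Viability was read as CellTiter-Glo luminescence after 30 min at room temperature, in the same wells as the ARE screen.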

[14] = qHTS assay for small molecule activators of the heat shock response signaling pathway - cell viability counter screen (AID 743209); further: nearly all actives have a fitted effect of over 50% in size
How it was run: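 HSE-bla HeLa cells plated overnight, then exposed to Tox21 compounds (23 nL in DMSO) for 5 h at 37 C. After the bla reporter read, CellTiter-Glo was added in the same wells and luminescence read after 30 min at room temperature.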

[15] = qHTS assay for small molecule activators of the heat shock response signaling pathway (AID 743210; active means well fitted activation curve with a large enough effect in the signal ratio in the repeat runs, with a control signal flat, not every such curve was filed as active; the % refers to the signal ratio; further: series mostly up to about 63 µM)
How it was run: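 HSE-bla HeLa cells (beta-lactamase reporter under heat shock response elements) were exposed to compounds for 5 h at 37 C, then loaded with LiveBLAzer B/G FRET substrate for 2.5 h at room temperature before fluorescence reading.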

[16] = qHTS assay to identify small molecule that activate the aryl hydrocarbon receptor (AhR) signaling pathway - cell viability counter screen (AID 743086);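 further: HepG2 liver cells carrying the AhR DRE luciferase reporter; series mostly up to about 70 µM; nearly all actives have a fitted effect of over 45% in size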
How it was run: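 HepG2-AhR-luc (HG2L7.5c1) cells, 4000/well, were preincubated 5 h at 37C, exposed to compound in qHTS format for 24 hr at 37C, then given CellTiter-Fluor for 30 min; viability was read as fluorescence in the reporter wells.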

[17] = target: Peroxisome proliferator-activated receptor gamma (Homo sapiens) (UniProt P37231); test: qHTS assay to identify small molecule agonists of the peroxisome proliferator-activated receptor gamma (PPARg) signaling pathway (AID 743094; active means well fitted activation curve with a large enough effect in the signal ratio in the repeat runs, not every such curve was filed as active; the % refers to the signal ratio)
Sequence of Peroxisome proliferator-activated receptor gamma (Homo sapiens) (P37231 whole entry, looked up): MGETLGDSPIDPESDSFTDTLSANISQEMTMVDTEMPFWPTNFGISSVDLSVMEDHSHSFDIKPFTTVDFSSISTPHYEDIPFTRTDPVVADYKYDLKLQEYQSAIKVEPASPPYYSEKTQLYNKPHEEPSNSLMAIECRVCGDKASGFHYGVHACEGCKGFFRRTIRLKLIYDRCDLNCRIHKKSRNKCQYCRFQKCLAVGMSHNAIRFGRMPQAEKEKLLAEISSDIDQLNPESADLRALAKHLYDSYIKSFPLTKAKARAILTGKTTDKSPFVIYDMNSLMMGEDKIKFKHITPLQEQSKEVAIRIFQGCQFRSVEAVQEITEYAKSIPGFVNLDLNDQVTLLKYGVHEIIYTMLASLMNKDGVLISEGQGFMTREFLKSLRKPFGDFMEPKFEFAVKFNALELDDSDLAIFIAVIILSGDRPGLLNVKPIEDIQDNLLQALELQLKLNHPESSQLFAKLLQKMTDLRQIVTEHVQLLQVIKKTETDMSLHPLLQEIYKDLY
How it was run: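 GeneBLAzer PPARg UAS-bla HEK293H cells were plated, rested 5 h, then exposed to compounds for 17 h at 37C. Beta-lactamase activity was read by LiveBLAzer B/G FRET substrate fluorescence after 1 h at room temperature.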

[18] = target: Peroxisome proliferator-activated receptor gamma (Homo sapiens) (UniProt P37231); test: qHTS assay to identify small molecule antagonists of the peroxisome proliferator-activated receptor gamma (PPARg) signaling pathway (AID 743191; calls by dose curve; further: series mostly up to about 63 µM; nearly all actives have a fitted effect of over 30% in size)
How it was run: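 GeneBLAzer PPARg UAS-bla HEK293H cells carrying a UAS-driven beta-lactamase reporter were plated at 3000 cells/well, preincubated 5 h at 37C, then given compound for 17 h at 37C; LiveBLAzer B/G FRET substrate was read after 1 h at room temperature.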

[19] = qHTS assay to identify small molecule antagonists of the peroxisome proliferator-activated receptor gamma (PPARg) signaling pathway - cell viability counter screen (AID 743194); further: nearly all actives have a fitted effect of over 55% in size
How it was run: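 PPARg-UAS-bla HEK293H cells were plated, rested 5 h at 37 C, then treated with compounds plus rosiglitazone (50 nM final) for 17 h at 37 C; viability was then read by CellTiter-Glo luminescence after 30 min at room temperature.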

SMILES | Potency [1] | Potency [2] | Potency [3] | Potency [4] | outcome [5] | Potency [6] | Potency [7] | Potency [8] | Potency [9] | Potency (Aromatase (Homo sapiens)) | Potency [10] | Potency [11] | Potency [12] | outcome [13] | outcome [14] | Potency [15] | outcome [16] | outcome [17] | outcome [18] | outcome [19]
C=C(C)C(=O)Nc1ccc(Cl)c(Cl)c1 | inactive | 49.1 µM (active) and 54.3 µM (active) | inactive | inactive | inactive | inactive | inactive | 69.3 µM (active) and 68.3 µM (active) | inactive | inactive | inactive | 69.3 µM (active) and 54.3 µM (active) | 19.5 µM (active) and 27.2 µM (active) | inactive | inactive | inactive |  |  |  | 
COc1ccc(Nc2ccccc2)c(C)c1 | inactive | inactive | inactive | inactive | inactive | inactive | inactive | inactive | inactive | inactive | inactive | inactive | inactive | inactive |  | inactive | inactive | inactive | inactive | inactive
C#CCN(C)Cc1ccccc1 | inactive | inactive | inactive |  | inactive | inactive | inactive | inactive | inactive | inactive | inactive | inactive | inactive | inactive | inactive | inactive | inactive | inactive | inactive | inactive
CC(=O)Nc1cccc(O)c1 | inactive | inactive | inactive | inactive | inactive | inactive | inactive | inactive | inactive | inactive | inactive | inactive | inactive | inactive | inactive | inactive | inactive |  | inactive | inactive
O=C(O)c1ccc2c(c1)C(=O)OC2=O | inactive | inactive | inactive | inactive |  | inactive | inactive | inactive | inactive | inactive | inactive | inactive | inactive | inactive | inactive | inactive | inactive |  | inactive | inactive
CN(C)CCCN | inactive | inactive | inactive | inactive | inactive | inactive | inactive | inactive | inactive | inactive | inactive | inactive | inactive | inactive | inactive | inactive |  | inactive |  | inactive
CC(=O)CC(=O)Nc1ccccc1C | inactive | inactive | inactive | inactive | inactive | inactive | inactive | inactive | inactive | inactive | inactive | inactive | inactive | inactive | inactive | inactive | inactive | inactive | inactive | inactive
CCOC(=O)NNc1nncc2ccccc12 | inactive | inactive | inactive |  | inactive | inactive | inactive | inactive | inactive | inactive | inactive | inactive | inactive | inactive |  | inactive | inactive |  | inactive | inactive
CCN(CC)c1ccc(C(=O)c2ccccc2C(=O)O)c(O)c1 | inactive | inactive | inactive |  | inactive | inactive | 17.3 µM (active) and 43.3 µM (active) |  | inactive | inactive | inactive | inactive | inactive | inactive |  | inactive | inactive |  |  | inactive
C=CCOC(=O)c1ccccc1C(=O)OCC=C | inactive | inactive | inactive |  | inactive | inactive | inactive | inactive | inactive |  | inactive | inactive | inactive | inactive |  | inactive | inactive | inactive | inactive | inactive
CCCCCCCC(=O)OC | inactive | inactive | inactive |  | inactive | inactive | inactive | inactive | inactive | inactive | inactive | inactive | inactive | inactive |  | inactive |  | inactive | inactive | inactive
O=C(O)CCCC[C@@H]1SC[C@@H]2NC(=O)N[C@@H]21 | inactive | inactive | inactive |  | inactive | inactive | inactive | inactive | inactive | inactive | inactive | inactive | inactive | inactive |  | inactive |  | inactive | inactive | inactive
c1ccc(OCCOc2ccccc2)cc1 | inactive | inactive | inactive |  | inactive | inactive | 61.1 µM (active) and 54.5 µM (active) |  | inactive | inactive | inactive |  | inactive | inactive |  | inactive | inactive |  | inactive | inactive
CC1=CCC2CC1C2(C)C (stereo not given) | inactive | inactive | inactive |  | inactive | inactive | inactive | inactive | inactive | inactive | inactive |  | inactive | inactive |  | inactive | inactive | inactive |  | inactive
ON=C1CCCCC1 | inactive | inactive | inactive |  | inactive |  |  |  | inactive | inactive | inactive | inactive | inactive | inactive | inactive | inactive | inactive |  | inactive | inactive
COc1ccc(NC(C)=O)cc1N | inactive | inactive | inactive |  | inactive | 54.7 µM [activator] (active) and inactive | 54.3 µM (active) and inactive | inactive | inactive | inactive | inactive | inactive | inactive | inactive | inactive | inactive |  |  | inactive | inactive

From PubChem BioAssay (Tox21)
